Screening results: PubChem, National Center for Advancing Translational Sciences (NCATS)
FLuc modulator = qHTS profiling assay for firefly luciferase inhibitor/activator using purifed enzyme and Km concentrations of substrates (counterscreen for miR-21 project); Luciferin 4-monooxygenase (Photinus pyralis), P08659; hit rate 6.9% among 360,000; Potency, µM (titrated, usually from 57.5 µM), for inactives: top-dose activity change, negative = inhibition, hits mostly inhibitors; purified FLuc, Km substrates, luminescence inhibition;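 further: plate controls were vehicle for no effect and reference inhibitor for full effect; nearly all actives have a fitted effect of over 55% in size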
Target sequence (P08659 whole entry, looked up): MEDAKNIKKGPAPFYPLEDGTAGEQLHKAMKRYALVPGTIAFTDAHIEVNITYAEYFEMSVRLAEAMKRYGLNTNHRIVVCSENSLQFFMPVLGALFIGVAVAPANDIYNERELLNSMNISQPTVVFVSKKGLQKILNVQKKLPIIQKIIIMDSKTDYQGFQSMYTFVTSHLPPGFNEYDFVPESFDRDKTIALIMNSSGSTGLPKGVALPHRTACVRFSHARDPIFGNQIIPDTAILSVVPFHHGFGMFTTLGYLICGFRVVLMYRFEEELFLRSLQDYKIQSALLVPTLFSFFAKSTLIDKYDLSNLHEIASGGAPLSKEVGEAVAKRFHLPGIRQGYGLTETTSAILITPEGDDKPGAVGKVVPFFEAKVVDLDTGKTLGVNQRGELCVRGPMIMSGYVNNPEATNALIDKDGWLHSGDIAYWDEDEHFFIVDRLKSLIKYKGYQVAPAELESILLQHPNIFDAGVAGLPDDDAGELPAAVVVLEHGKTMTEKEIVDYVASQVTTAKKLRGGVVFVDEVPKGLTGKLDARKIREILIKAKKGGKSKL
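Purified P. pyralis luciferase (10nM final) with 10uM D-luciferin and 10uM ATP (Km levels) in 50mM Tris acetate pH 7.5, 10mM Mg acetate, 0.01% Tween-20, 0.05% BSA; qHTS 6-point titration, ~60 µM downward; luminescence read.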
ELG1 genotoxic = qHTS screen for small molecules that induce genotoxicity in human embryonic kidney (HEK293T) cells expressing luciferase-tagged ELG1; AID 504466, 2011; HEK293T ELG1-luciferase reporter, luminescence, 16 h; Potency, µM (series often up to 46 µM), for inactives: top-dose activity change, positive = activation, most hits filed as activators; hit rate 1.3% among 330,000; further: % of control where 0% means no effect; nearly all actives have a fitted effect of over 60% in size
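After overnight (16 hr) compound treatment at 37 °C, ELG1-luciferase HEK293T cells were lysed with ONE-Glo; luminescence quantified 30 min later at room temperature.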
NPC1 prom act = qHTS Assay for NPC1 Promoter Activators; Huh7 NPC1 promoter luciferase reporter, 24 h; Potency, µM (titrated, usually from 9.22 µM), without a hit: at the top dose activation, hits mostly activators; hit rate 2.4% among 320,000; further: % of control where 0% means no effect; nearly all actives have a fitted effect of over 60% in size
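In 1536-well qHTS, Huh7 cells harboring an NPC1 promoter–luciferase construct received compound for 24 h; activation was quantified by luminescence following luciferase reagent addition.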
KinaseGlo FLuc = Counterscreen for Luciferase (Kinase-Glo TM) Inhibition; AID 1379, 2008; Luciferin 4-monooxygenase (Photuris pensylvanica), Q27757; Kinase-Glo luciferase, ATP luminescence, 8 min; hit rate 0.28% among 200,000; Potency, µM (titrated, usually from 38.3 µM), for inactives: at the highest dose activity change, negative = inhibition, most hits filed as inhibitors; further: on the % scale 0 is the no-effect control and ±100 the full control effect; nearly all actives have a fitted effect of over 60% in size
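Inhibition of Kinase-Glo luciferase light generation was assessed at 10 uM ATP in pH 7.2 imidazole buffer, with luminescence measured after eight minutes at ambient temperature.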
SMN2 splice up = qHTS Assay for Enhancers of SMN2 Splice Variant Expression | AID 1458, 2008 | hit rate 2.8% among 210,000 | HEK293 SMN2-luciferase splicing reporter, luminescence, 30-36 h | Potency, µM (doses to about 46.1 µM), inactives show at the highest dose activity change, positive = activation, most hits filed as activators; further: % of control where 0% means no effect; nearly all actives have a fitted effect of over 55% in size
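qHTS luciferase splicing reporter: luminescence rises when SMN2 exon 7 is included in transfected HEK293 cells. Compound exposure lasted 30-36 h at 37C, with 4.5 mM final sodium butyrate as control, followed by a ONE-Glo read.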
Rab9 promoter act = qHTS Assay for Rab9 Promoter Activators; Potency, µM (doses to about 9.22 µM), inactives show top-dose activation, negative = inhibition, usual class: activators; hit rate 2.8% among 320,000; AID 485297, 2010; Huh7 Rab9 promoter-luciferase reporter, luminescence, 24 h; further: % of control where 0% means no effect; nearly all actives have a fitted effect of over 60% in size
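Huh7 cells stably carrying Rab9 promoter–luciferase reporter, plated 1500 cells/well, compound added after 2 h and incubated 24 h at 37 °C; luciferase luminescence then read after 10 min with detection reagent.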
Starred values were filed as active, the others as inactive. Most compounds without a hit are left out; they make up all but 7.3% or so of the library. The call rests on the fitted dose curve; in most records, active means well fitted curve in the direction sought with a large enough effect; inconclusive means small, poorly fitted or top-dose-only effect, or another doubt; inactive means no such curve, though single readings can be large; an effect the other way counts as inactive or inconclusive. Potency means the concentration at half of the fitted maximal effect.

For Cc1ccc2sc(NNC(=O)c3cc(=O)c4ccccc4o3)nc2c1C the results were FLuc modulator 9.5µM*, ELG1 genotoxic inconclusive, NPC1 prom act 16% and Rab9 promoter act 19%.
For COC(=O)N/N=C\c1ccc(OC/C=C/c2ccccc2)c(OC)c1 the results were FLuc modulator -2%, ELG1 genotoxic 2%, NPC1 prom act -1% and Rab9 promoter act 1%.
Screening CCOC(=O)C1(Cc2ccccc2Cl)CCN(C(=O)CN2CCOC2=O)CC1 returned FLuc modulator 11µM*, ELG1 genotoxic inconclusive, NPC1 prom act inconclusive, KinaseGlo FLuc 0% and Rab9 promoter act 3.5µM*.
For COc1cc(OC)c(C(=O)O/N=C(\N)c2ccccn2)cc1OC the results were FLuc modulator -4%, ELG1 genotoxic 4%, NPC1 prom act 10% and Rab9 promoter act 14%.
CCC(C)C(=O)Nc1nc2ccc(OC)cc2s1 (stereo not drawn) was read as FLuc modulator 12µM*, ELG1 genotoxic inconclusive, NPC1 prom act 2.5µM* and Rab9 promoter act 2.5µM*.
Screening O=C(Nc1ccc(Br)cc1)c1cnccn1 returned FLuc modulator inconclusive, ELG1 genotoxic inconclusive, NPC1 prom act inconclusive, KinaseGlo FLuc -9%, SMN2 splice up 22% and Rab9 promoter act 3.5µM*.
For N#Cc1ccsc1NC(=O)COc1ccc(-c2nnco2)cc1 the results were FLuc modulator 15µM*, ELG1 genotoxic inconclusive, NPC1 prom act inconclusive, KinaseGlo FLuc 5%, SMN2 splice up inconclusive and Rab9 promoter act inconclusive.
For CSc1cccc(NC(=O)C(=O)NCc2ccccc2)c1 the results were FLuc modulator 3%, ELG1 genotoxic 1%, NPC1 prom act 1% and Rab9 promoter act 1%.
CCOc1ccc(NC(=O)COc2nsnc2N2CCCCC2)cc1 was read as FLuc modulator 0%, ELG1 genotoxic -2%, NPC1 prom act -3%, KinaseGlo FLuc -2%, SMN2 splice up -32% and Rab9 promoter act -18%.
COc1ccc(-n2ncc(N(C)n3cccc3)c(Cl)c2=O)cc1 was read as FLuc modulator 4.8µM*, ELG1 genotoxic inconclusive, NPC1 prom act 1.3µM* and Rab9 promoter act 0.56µM*.
For COc1ccc(-c2nc3ccccn3c2CN2CCN(c3ccccc3F)CC2)cc1 the results were FLuc modulator 17µM*, ELG1 genotoxic -5%, NPC1 prom act 1%, KinaseGlo FLuc 1%, SMN2 splice up 5% and Rab9 promoter act 2%.
`CCOC(=O)c1cnc2ccccc2c1Nc1ccc(C(=O)O)cc1` gave FLuc modulator inconclusive, ELG1 genotoxic 4%, NPC1 prom act -1%, KinaseGlo FLuc 2%, SMN2 splice up 11% and Rab9 promoter act 1%.
For CC(CNC(=O)c1ccc(Cn2c(SCc3ccccc3)nc3cccnc32)cc1)c1ccccc1 (stereo not drawn) the results were FLuc modulator 4.8µM*.
Screening Cc1cc(C(=O)Cn2nc(C(=O)O)c3ccccc3c2=O)c(C)n1-c1ccccc1 returned FLuc modulator 0.95µM*, ELG1 genotoxic inconclusive, NPC1 prom act 19%, KinaseGlo FLuc -5%, SMN2 splice up -7% and Rab9 promoter act inconclusive.
`CCOc1ccc(NCc2nc3ccccc3n2CCOc2ccccc2)cc1` gave FLuc modulator 12µM*, ELG1 genotoxic inconclusive, NPC1 prom act inconclusive, KinaseGlo FLuc -2%, SMN2 splice up -43% and Rab9 promoter act 25%.
`Cc1cccc(NC(=O)CNC(=O)c2ccc3c(c2)OCO3)n1` gave FLuc modulator -13%, ELG1 genotoxic 2%, NPC1 prom act -1% and Rab9 promoter act -2%.
c1ccc2oc(SCc3cn4ccsc4n3)nc2c1 was read as FLuc modulator 9.5µM*, ELG1 genotoxic inconclusive, NPC1 prom act 2.8µM*, KinaseGlo FLuc -12%, SMN2 splice up inconclusive and Rab9 promoter act 3.5µM*.
Screening Cc1ccccc1OCC(O)CN1C(=O)c2ccccc2C1=O (stereo not drawn) returned FLuc modulator 13µM*, ELG1 genotoxic 9%, NPC1 prom act 3% and Rab9 promoter act 4%.
COc1ccc(Nc2nc(Cl)nc(Nc3ccc(OC)cc3)n2)cc1 was read as FLuc modulator 5%, ELG1 genotoxic -14%, NPC1 prom act 0%, KinaseGlo FLuc 13%, SMN2 splice up -45% and Rab9 promoter act 2%.
CCc1ccccc1NC(=S)NC1CC2CCCC(C1)N2Cc1cccs1 (stereo not drawn) was read as FLuc modulator 6%, ELG1 genotoxic -3%, NPC1 prom act -2%, KinaseGlo FLuc 2%, SMN2 splice up -16% and Rab9 promoter act -8%.
Cc1cc(C(=O)CN2C(=O)c3ccccc3C2=O)c(C)n1Cc1cccs1 was read as FLuc modulator 0.85µM*, ELG1 genotoxic inconclusive, NPC1 prom act 0.5µM*, KinaseGlo FLuc 0%, SMN2 splice up 14µM* and Rab9 promoter act 0.4µM*.
Screening CC(NC(=S)Nc1ccccc1Cl)C(c1ccccc1)N1CCOCC1 (stereo not drawn) returned FLuc modulator 1%, ELG1 genotoxic -1%, NPC1 prom act -3%, KinaseGlo FLuc 2%, SMN2 splice up -6% and Rab9 promoter act -2%.
For COc1cc(/C=N/OCC(=O)Nc2cc(C)cc(C)c2)ccc1OCc1ccc(Cl)cc1 the results were FLuc modulator 9.5µM*, ELG1 genotoxic inconclusive, NPC1 prom act inconclusive, KinaseGlo FLuc -1%, SMN2 splice up 11µM* and Rab9 promoter act 3.2µM*.
Screening CCOC(=O)COc1c(OC)cc(Cl)cc1C1Nc2ccccc2C(=O)N1c1cccc(C)c1 (stereo not drawn) returned FLuc modulator -3%, ELG1 genotoxic 5%, NPC1 prom act -3%, KinaseGlo FLuc -6%, SMN2 splice up -2% and Rab9 promoter act 4%.
CC(C)C(=O)O/N=C(\N)c1ccccn1 was read as FLuc modulator -5%, ELG1 genotoxic 3%, NPC1 prom act 3%, KinaseGlo FLuc -2%, SMN2 splice up 6% and Rab9 promoter act -1%.
For CN1CCOc2ccc(S(=O)(=O)N3CCN(S(=O)(=O)c4c(F)cccc4F)CC3)cc21 the results were FLuc modulator 21µM*, NPC1 prom act inconclusive and Rab9 promoter act inconclusive.
Screening COc1cc(C2CC(=O)NC(SCC(=O)Nc3ccccc3C)=C2C#N)ccc1O (stereo not drawn) returned FLuc modulator 1%, ELG1 genotoxic 0%, NPC1 prom act 2%, KinaseGlo FLuc 0%, SMN2 splice up -1% and Rab9 promoter act 0%.
For CC(=O)NC(Cc1ccccc1)C(=O)OCC(=O)c1ccc(Br)cc1 (stereo not drawn) the results were FLuc modulator -8%, ELG1 genotoxic 1%, NPC1 prom act 2%, KinaseGlo FLuc -3%, SMN2 splice up 17% and Rab9 promoter act 1%.
`COC(=O)/C=c1/sc2nc3ccccc3n2c1=O` gave FLuc modulator inconclusive, ELG1 genotoxic -2%, NPC1 prom act -4%, KinaseGlo FLuc -10%, SMN2 splice up inconclusive and Rab9 promoter act 1%.
